{"source": "PubChem BioAssay AID588719", "about": "(Southern Research Specialized Biocontainment Screening …, 2011)", "note": "The whole screen tested about 1,500 compounds, of which about 920 (61%) were called active. How the calls were made is not given here. So high a share suggests a set chosen from earlier hits. Some of the results follow. Results with a measured potency or affinity are listed apart.", "data": [{"test": "Vero 76 cell cytotoxicity, dose response, cytotoxicity control for VEEV inhibitor project (AID 588719)", "details": "Vero 76 cells viability, cytotoxicity counter-screen; series mostly up to 25 µM", "values": [{"compound": "Cn1c(SCC(=O)c2ccccc2)nnc1-c1ccccn1", "outcome": "inactive"}, {"compound": "CCc1cc(C(=O)c2ccc(OC)cc2)c(NC(=O)CN2CCN(C)CC2)s1", "outcome": "inactive"}, {"compound": "O=C(Nc1ccccc1)N1CCN(C2c3ccccc3-c3ccccc32)CC1", "outcome": "inactive"}, {"compound": "Cc1ccc(-c2nc(CCN3C(=O)c4ccccc4C3=O)cs2)cc1", "outcome": "inactive"}, {"compound": "CCN(CC)c1ccc(S(=O)(=O)N2CCOCC2)cc1NC(=O)COC(=O)/C=C/c1ccc(C)o1", "outcome": "inactive"}, {"compound": "CC(=O)N1CCC(C(=O)Nc2cc(S(=O)(=O)N3CCCCC3)ccc2C)CC1", "outcome": "inactive"}, {"compound": "COCOCCn1cc(CN2CCS(=O)(=O)N(Cc3ccc(-c4ccc(F)nc4)cc3)C(CC(C)C)C2=O)nn1", "note": "(stereo not given)", "outcome": "inactive"}, {"compound": "CN1CCN(c2ccc(-c3cccc(NC(=O)COc4ccc(Cl)cc4Cl)c3)nn2)CC1", "outcome": "inactive"}, {"compound": "Cc1ccc(C(C[N+](=O)[O-])Sc2ccc(N)cc2)cc1", "note": "(stereo not given)", "outcome": "inactive"}, {"compound": "COc1ccc(CCNc2cc(C)nc3c(-c4ccccc4)cnn23)cc1OC", "outcome": "inactive"}, {"compound": "CCOC(=O)C1CCN(C(c2ccccn2)c2c(C)[nH]c3ccccc23)CC1", "note": "(stereo not given)", "outcome": "inactive"}, {"compound": "O=c1[nH]c(-c2ccccn2)nc2sc(-c3ccccc3)cc12", "outcome": "inactive"}, {"compound": "C=CCn1c(SCC(=O)c2cccs2)nc2sc(C)c(C)c2c1=O", "outcome": "inactive"}, {"compound": "Cn1c(=O)c2[nH]c(CSCc3ccccc3)nc2n(C)c1=O", "outcome": "inactive"}, {"compound": "Cc1ccc(CNc2ccc(O)cc2)cc1", "outcome": "inactive"}, {"compound": "O=C(/C=C/c1ccc2c(c1)OCO2)c1ccccn1", "outcome": "inactive"}, {"compound": "CN1C/C(=C\\c2ccc(N3CCOCC3)cc2)C(=O)/C(=C/c2ccc(N3CCOCC3)cc2)C1", "outcome": "inactive"}, {"compound": "Nc1cnn(C2OC(CO)C(O)C2O)c(=O)n1", "note": "(stereo not given)", "outcome": "inactive"}, {"compound": "Cc1ccccc1Oc1ccc2c(c1)[C@@H]1C[C@H](N(C)C(=O)c3ccco3)[C@H]([C@H](C)O)C(=O)N1CC2", "outcome": "inactive"}, {"compound": "CCOC(=O)c1oc2ccc(Br)cc2c1NC(=O)CN1CCN(C)CC1", "outcome": "inactive"}, {"compound": "CCOc1ccc(-c2c(C(=O)N/N=C(\\C)c3cccs3)nnn2-c2nonc2N)cc1", "outcome": "inactive"}, {"compound": "Cc1nn(CC(=O)Nc2nccs2)c(C)c1[N+](=O)[O-]", "outcome": "inactive"}, {"compound": "O=C1CCCCC1Nc1ccc2ccccc2c1", "note": "(stereo not given)", "outcome": "inactive"}, {"compound": "CC(C)(C)C1CCC(=NNc2ccc(S(N)(=O)=O)cc2[N+](=O)[O-])CC1", "note": "(stereo not given)", "outcome": "inactive"}, {"compound": "NC(=S)N/N=C/c1ccc(-c2ccc(SC(F)F)cc2)o1", "outcome": "inactive"}, {"compound": "CCN1CCN(CCCNC(=O)c2cc3c(s2)-c2ccccc2OC3)CC1", "outcome": "inactive"}, {"compound": "CCN(CC)CCCNC(=O)c1ccc2c(Cl)c3c(nc2c1)CCCC3", "outcome": "inactive"}, {"compound": "O=C1CC(/C=C/c2ccc(Cl)cc2)=Nc2ccccc2N1", "outcome": "inactive"}, {"compound": "CN1CCN(NC(=O)c2cc(-c3cccc(Cl)c3)nc3ccccc23)CC1", "outcome": "inactive"}, {"compound": "CCOC(=O)c1c(CN2CCOCC2)n(-c2ccccc2)c2ccc(O)cc12", "outcome": "inactive"}, {"compound": "CC(C)/C(C=O)=C(/NC1CCCCC1)c1ccccc1", "outcome": "inactive"}, {"compound": "O=C(NC1CCCCC1)c1ccc2ccccc2c1O", "outcome": "inactive"}, {"compound": "CN1c2ccccc2C(C)(C)C12CC(c1ccc(S(=O)(=O)N3CCCCC3)cc1)=NO2", "note": "(stereo not given)", "outcome": "inactive"}, {"compound": "COc1ccc(OC)c2cc3ccccc3cc12", "outcome": "inactive"}, {"compound": "O=C(O)CCc1ccc(-c2ccccc2)n1-c1ccc(C(=O)O)cc1", "outcome": "inactive"}, {"compound": "COc1cccc(C#Cc2ccc3c(c2)O[C@H](CN(C)C)[C@@H](C)CN([C@@H](C)CO)S3(=O)=O)c1", "outcome": "inactive"}, {"compound": "O=C(Cc1n[nH]c(=O)c2ccccc12)OCc1c(Cl)cccc1Cl", "outcome": "inactive"}, {"compound": "CC(=O)c1c(O)c(C)c(O)c2c1OC1=Cc3c(c(C)nn3C)C(=O)C12C", "note": "(stereo not given)", "outcome": "inactive"}, {"compound": "Cc1onc(-c2ccc(Cl)cc2Cl)c1-c1csc(N/N=C/c2ccccc2Cl)n1", "outcome": "inactive"}, {"compound": "Cc1cccc(NC(=O)CSc2cc(C)c(C#N)c3nc4ccccc4n23)c1", "outcome": "inactive"}, {"compound": "CN(C)CCNC(=O)c1cc2sc3ccccc3c2s1", "outcome": "inactive"}, {"compound": "C(=N\\Nc1nncc2ccccc12)/c1ccccc1", "outcome": "inactive"}, {"compound": "Cc1ccc2c(Cl)cc(Cl)c(O)c2n1", "outcome": "inactive"}, {"compound": "CCOC(=O)c1c(-c2cccc3ccccc23)csc1NC(=O)C1C2CCC(O2)C1C(=O)O", "note": "(stereo not given)", "outcome": "inactive"}, {"compound": "CN(C)S(=O)(=O)c1cccc(C(=O)Nc2ccccc2C(=O)NC2CC2)c1", "outcome": "inactive"}, {"compound": "CC(C)c1ccc(N=Cc2c(O)n(C3CC3)c(=S)[nH]c2=O)cc1", "outcome": "inactive"}, {"compound": "CCOC(=O)CCCc1ccc(/C(C)=N/NC(N)=S)cc1", "outcome": "inactive"}, {"compound": "CC(Sc1ccc(S(=O)(=O)N2CCOCC2)cn1)c1ccccc1Cl", "note": "(stereo not given)", "outcome": "inactive"}, {"compound": "CC(C)(C)c1cc[n+](C2=C([O-])c3ccccc3C(=O)/C2=N\\S(=O)(=O)c2cccs2)cc1", "outcome": "inactive"}, {"compound": "Cc1ccccc1NS(=O)(=O)c1ccc(C(=O)NCc2ccccc2CN2CCCC2)cc1", "outcome": "inactive"}, {"compound": "O=C(CCCOc1ccc(Cl)cc1Cl)Nc1ccccc1C(=O)O", "outcome": "inactive"}, {"compound": "O=C(Oc1oc(-c2ccco2)nc1C=Nc1ccc(Cl)cc1)c1ccco1", "outcome": "inactive"}, {"compound": "CC1(C)Nc2ccccc2C(=O)N1c1ccc(Br)cc1", "outcome": "inactive"}, {"compound": "COc1ccc(C/C(N)=N/OC(=O)c2cccs2)cc1", "outcome": "inactive"}, {"compound": "NNC(=O)C1CCN(S(=O)(=O)c2ccc(Cl)cc2)CC1", "outcome": "inactive"}, {"compound": "Cc1cc(O)c(-c2cc(C(=O)NCCc3ccc(S(N)(=O)=O)cc3)[nH]n2)cc1C", "outcome": "inactive"}, {"compound": "Cc1cc(C)c2c(=O)n(CC(=O)NC3CCCC3)sc2n1", "outcome": "inactive"}, {"compound": "Cc1cc(NC(=O)COC(=O)c2c(Cl)cccc2Cl)no1", "outcome": "inactive"}, {"compound": "COc1ccc(-c2cc(C(=O)Nc3c(C)n(C)n(-c4ccccc4)c3=O)c3ccccc3n2)c(OC)c1", "outcome": "inactive"}, {"compound": "COc1ccc(C)c2sc(N(CCCN(C)C)C(=O)c3ccc4c(c3)OCCO4)nc12", "outcome": "inactive"}, {"compound": "COc1ccccc1/C=C/C(=O)c1ccccc1", "outcome": "inactive"}, {"compound": "COC(=O)CCC1(C(N)=O)CCC(=O)c2ccccc21", "note": "(stereo not given)", "outcome": "inactive"}, {"compound": "CC1(C)Cc2c(sc(NC(=O)COc3cccc4ccccc34)c2C#N)C(C)(C)N1", "outcome": "inactive"}, {"compound": "OCCCNc1cc(-c2ccnc(Nc3cccc(Cl)c3)n2)ccn1", "outcome": "inactive"}, {"compound": "CCCC(C)NC(=O)c1ccccc1SC", "note": "(stereo not given)", "outcome": "inactive"}, {"compound": "CC1(C)CCCN(Cc2c(O)ccc3c(=O)c(-c4nc5ccccc5s4)c(N)oc23)C1", "outcome": "inactive"}, {"compound": "CCOC(=O)C1=NNC(=O)C1", "outcome": "inactive"}, {"compound": "O=C(Nc1ccc(Cl)c(Cl)c1)Nc1ccccc1C(=O)O", "outcome": "inactive"}, {"compound": "CCN(CC)CCN(Cc1cc2ccc(C)cc2[nH]c1=O)C(=O)Nc1ccc(Cl)cc1", "outcome": "inactive"}, {"compound": "O=C(COc1cccc2ccccc12)Nc1ccc(Cl)cc1C(=O)O", "outcome": "inactive"}, {"compound": "CCN(CC)CCNC(=O)c1cc2cc(Br)ccc2s1", "outcome": "inactive"}, {"compound": "CC(=O)Nc1cc[n+](CC(=O)c2cccc([N+](=O)[O-])c2)cc1", "outcome": "inactive"}, {"compound": "Nc1ccc(C(=O)OCc2nc3cc4ccccc4cc3[nH]2)cc1", "outcome": "inactive"}, {"compound": "C[C@@H]1CN([C@H](C)CO)C(=O)CCCn2nncc2CO[C@@H]1CN(C)C(=O)c1cc(-c2ccccc2)on1", "outcome": "inactive"}, {"compound": "COc1ccc(-c2onc(C)c2-c2ccc3c(c2)OCCO3)c(O)c1", "outcome": "inactive"}, {"compound": "Cc1[nH]c2ccc(-c3nnc(SCC(=O)c4ccccc4F)o3)cc2c1C", "outcome": "inactive"}, {"compound": "O=C(CCCN1C(=O)/C(=C\\c2ccco2)SC1=S)Nc1ccc2ccccc2c1", "outcome": "inactive"}, {"compound": "CCOC(=O)c1c(NC(=O)C(C)Sc2cccc[n+]2[O-])sc2c1CCN(Cc1ccccc1)C2", "note": "(stereo not given)", "outcome": "inactive"}, {"compound": "Cc1nc2c(sc3nc(N4CCOCC4)c4c(c32)CC(C)(C)OC4)c(-c2ccccc2)c1C(=O)O", "outcome": "inactive"}, {"compound": "CC(C)CCOC(=O)C[N+](C)(C)CCOC1CC2CCC1(C)C2(C)C", "note": "(stereo not given)", "outcome": "inactive"}, {"compound": "CC(Sc1nnc(Nc2ccccc2)s1)C(=O)Nc1nc(-c2ccccc2)cs1", "note": "(stereo not given)", "outcome": "inactive"}, {"compound": "O=C1NC(=O)N(Cc2ccccc2)C(=O)/C1=C/C=C/c1ccco1", "outcome": "inactive"}, {"compound": "CCOC(=O)N1CCN(S(=O)(=O)c2ccc(C(=O)N(CCCN(C)C)c3nc4ccc(CC)cc4s3)cc2)CC1", "outcome": "inactive"}, {"compound": "COc1ccccc1C1CCCN1Cc1nc(-c2ccc(C)s2)oc1C", "note": "(stereo not given)", "outcome": "inactive"}, {"compound": "NCCSc1c(-c2ccc(F)cc2)[nH]c2ccccc12", "outcome": "inactive"}, {"compound": "CSc1nnc2c3ccccc3n(CCc3ccccc3)c2n1", "outcome": "inactive"}, {"compound": "CN(C)CC/C=C1/c2ccccc2Sc2ccc(Cl)cc21", "outcome": "inactive"}, {"compound": "CCCc1cc(C(=O)Nc2cnn(Cc3ccc(F)cc3)c2)no1", "outcome": "inactive"}, {"compound": "COc1cc(C2C(C#N)=C(N)Oc3c2ccc2ccccc32)ccc1OCC(=O)Nc1ccc(C)cc1", "note": "(stereo not given)", "outcome": "inactive"}, {"compound": "COc1cccc(N2C(=O)/C(=C/c3ccc(C)o3)C(=O)NC2=S)c1", "outcome": "inactive"}, {"compound": "CNCCCC12CCC(c3ccccc31)c1ccccc12", "outcome": "inactive"}, {"compound": "Cc1ccccc1S(=O)(=O)N(C)C[C@H]1OCc2cnnn2CCCC(=O)N([C@H](C)CO)C[C@H]1C", "outcome": "inactive"}, {"compound": "CCOc1ccccc1CNC(=O)c1cc2oc3ccccc3c2n1C", "outcome": "inactive"}, {"compound": "Cc1oc(C(C)(C)C)cc1-c1cc(NC(=O)c2ccc([N+](=O)[O-])cc2)n[nH]1", "outcome": "inactive"}, {"compound": "COc1ccc(C2(C)ON(c3ccccc3C(F)(F)F)C2=O)cc1", "note": "(stereo not given)", "outcome": "inactive"}, {"compound": "COc1ccccc1[C@@]1(C)ON(c2ccccc2C(F)(F)F)C1=O", "outcome": "inactive"}, {"compound": "O=C(O)CCN1C(=O)/C(=C2\\C(=O)N(Cc3ccc(F)cc3)c3ccccc32)SC1=S", "outcome": "inactive"}, {"compound": "O=C(CCN1C(=O)/C(=C/c2ccccc2F)SC1=S)NCCc1ccc(O)cc1", "outcome": "inactive"}, {"compound": "COc1cc(NC(C)CCCN)c2nc(C)ccc2c1Oc1ccc(F)cc1", "note": "(stereo not given)", "outcome": "inactive"}, {"compound": "O=c1c2ccccc2nc(-c2ccoc2)n1CCc1ccccc1", "outcome": "inactive"}, {"compound": "CCc1[nH]nc(C(=O)NC2CCCc3c2cnn3-c2cc(C)cc(C)c2)c1C", "note": "(stereo not given)", "outcome": "inactive"}, {"compound": "COc1ccc(OCCn2c(C)nc3ccccc32)cc1", "outcome": "inactive"}, {"compound": "CCCCCCCCCCOC(=O)Cn1c(COc2cccc(OC)c2)[n+](C)c2ccccc21", "outcome": "inactive"}, {"compound": "O=C(CSC1=Nc2ccccc2C2CC=NN12)Nc1ccc2c(c1)OCO2", "note": "(stereo not given)", "outcome": "inactive"}, {"compound": "NC(=O)c1ccc(NC(=O)COC(=O)C2COc3ccccc3O2)cc1", "note": "(stereo not given)", "outcome": "inactive"}]}]}
